Laboratory results: PubChem BioAssay

Each molecule was assayed on Sonic hedgehog protein (Shh) (assay: small-molecule binders of Shh protein, primary screen, biochemical, small-molecule microarray, 635/667 nm fluorescence (AID 1151;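 further: Shh protein binding to compounds spotted on small-molecule microarray slides; score combines spot fluorescence intensity with signal-to-noise across triplicate slides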)). Settings: small-molecule microarray binding, 635 nm fluorescence; higher = more signal.

First: C=C(/C(=C/C[C@@H](OC(C)=O)c1ccc(OCCO)cc1)c1cnc2ccccc2c1)C(C)C
Second: C=CC[C@@]1(C(N)=O)N=C(c2ccc(OCCCO)cc2)O[C@@H]1c1ccccc1CN=[N+]=[N-]
The composite z-score of the first is higher: 1.67 for the first, -0.776 for the second.

First: O=C1OCC=C[C@H]2OC34C=CCN(CCN5CCOCC5)C(=O)[C@H]3N(CCCO)C(=O)[C@@H]4[C@@H]12 (some centres not stated)
Second: CCCCCN1CC=CC23O[C@@H]4/C=C\CCCOC(=O)C4[C@H]2C(=O)N(CCCO)[C@@H]3C1=O (some centres not stated)
The composite z-score of the first is higher: 1 for the first, -0.163 for the second.

First: C=CC[C@]1(C(=O)NCCCOC)N=C(c2ccc(OCCCO)cc2)O[C@H]1c1ccccc1N=[N+]=[N-]
Second: O=C(NCc1ccccc1)[C@@]1(CCS(=O)(=O)c2ccccc2)N=C(c2ccc(OCCCO)cc2)O[C@H]1c1ccccc1
The composite z-score of the first is higher: -0.477 for the first, -0.756 for the second.

First: COCC(=C=CC[C@H](O)c1ccccc1OCCO)C[C@H](O)c1cc(Cl)cc(Cl)c1O
Second: COC(=O)c1c(CC[C@@H](CO)NC(=O)N2CCC[C@H]2Cn2cc(-c3ccccn3)nn2)oc(C(C)=O)c1C(=O)OC
The composite z-score of the first is higher: 1.37 for the first, 0.515 for the second.

Compared with C=CCN(Cc1ccccc1)C(=O)C(c1cccs1)N(CCOCCO)C(=O)/C=C\C(=O)O (configuration not stated), C=CCNC(=O)[C@@H]1[C@H]2C(=O)O[C@H](c3ccccc3)[C@H](c3ccccc3)N2[C@H](c2ccccc2OCCO)[C@@]12C(=O)N(C(=O)OCCOC)c1ccc(C#CCNC(N)=O)cc12 is higher in composite z-score: -0.933 for the first, 1.53 for the second.

Going from CCN(CC)c1ccc(N2CC=CC34O[C@@H]5/C=C\CCCOC(=O)C5[C@H]3C(=O)N(CCO)[C@@H]4C2=O)cc1 (some centres not stated) to O=C1c2ccccc2[C@](Cc2ccccc2I)(C(=O)NC2CC2)[C@H](c2ccc(CO)cc2)N1C1CCCCC1, the composite z-score rises from 0.0512 to 1.06.
